The target of assay [1] is T1, GST-Nv-NF-kB (Ser allele) (Nematostella vectensis, UniProt A7UNT2 2-411).
T1 sequence: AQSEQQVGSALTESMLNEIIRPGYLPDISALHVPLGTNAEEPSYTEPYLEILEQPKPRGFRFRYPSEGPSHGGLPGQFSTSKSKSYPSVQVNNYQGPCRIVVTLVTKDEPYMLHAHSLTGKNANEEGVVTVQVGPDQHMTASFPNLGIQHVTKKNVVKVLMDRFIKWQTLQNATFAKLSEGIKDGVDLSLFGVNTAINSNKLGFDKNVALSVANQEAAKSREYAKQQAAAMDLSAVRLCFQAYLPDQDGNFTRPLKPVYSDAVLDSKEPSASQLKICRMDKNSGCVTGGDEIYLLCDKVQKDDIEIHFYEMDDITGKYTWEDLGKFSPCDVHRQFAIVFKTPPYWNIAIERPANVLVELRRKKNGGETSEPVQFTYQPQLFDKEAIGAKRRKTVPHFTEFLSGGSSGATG
Kind of assay: protein-binding microarray (PBM); PBM: ~300 nM protein, 6 mM HEPES pH 7.8, 80 mM KCl, 0.5 mM EDTA, 0.5 mM EGTA, 6% glycerol, 35 ng/ul poly-dIdC, 1% milk, 1 h, room temperature; Ap Aiptasia and Nv Nematostella (sea anemones) / Co Capsaspora / Aq Amphimedon (sponge) / Dm Drosophila / Hu human; RHD is the Rel homology domain; high values mean tight binding. Conditions: dsDNA, one strand shown.

A further assay deals with GST-Hu-p50 (Homo sapiens, UniProt P19838 7-356). The assay is described as above. The note with it: dsDNA, one strand shown.
Sequence of GST-Hu-p50 (P19838 7-356): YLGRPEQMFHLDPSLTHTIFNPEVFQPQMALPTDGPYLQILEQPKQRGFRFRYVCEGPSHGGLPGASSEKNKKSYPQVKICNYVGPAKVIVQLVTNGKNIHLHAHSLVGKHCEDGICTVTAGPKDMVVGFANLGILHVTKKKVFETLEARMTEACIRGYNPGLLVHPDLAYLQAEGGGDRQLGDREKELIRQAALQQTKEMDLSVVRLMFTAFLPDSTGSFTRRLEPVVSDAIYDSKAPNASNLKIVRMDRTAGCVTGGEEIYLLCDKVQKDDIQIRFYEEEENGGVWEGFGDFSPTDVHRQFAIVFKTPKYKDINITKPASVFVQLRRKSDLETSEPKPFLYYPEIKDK

Regarding “CCGATTAACATCAAAAACTCCCATGATGTTAATCGGGTCTTGATTCGCTTGACGCTGCTG”, the binding signal in assay [1] came out at 4.52 z-score; with GST-Hu-p50 it was 4.38 z-score.
Consider “CCGATTAACATCAATTCCCGTACTGATGTTAATCGGGTCTTGATTCGCTTGACGCTGCTG”, for which the results for the binding signal (in assay [1]; with GST-Hu-p50) were 1.96 z-score and 1.41 z-score, respectively.
As for “CCGATTAACATCAGGGACCGCCCTGATGTTAATCGGGTCTTGATTCGCTTGACGCTGCTG”, the binding signal came out at 1.35 z-score in assay [1] and 3.16 z-score in the assay with GST-Hu-p50.
Take “CCGATTAACATCAATGTCGGTGGTGATGTTAATCGGGTCTTGATTCGCTTGACGCTGCTG”: the binding signal was found to be 1.08 z-score in assay [1] and 1.95 z-score with GST-Hu-p50.
For “CCGATTAACATCAGGGAATATAATGATGTTAATCGGGTCTTGATTCGCTTGACGCTGCTG”, in that order: 3.88 z-score and 2.29 z-score.
On to “CCGATTAACATCAGGGGGTAGAATGATGTTAATCGGGTCTTGATTCGCTTGACGCTGCTG”, for which the values for the binding signal (in assay [1]; with GST-Hu-p50) were 4.04 z-score and 3.9 z-score, respectively.
For “CCGATTAACATCAAGGCATTCCCTGATGTTAATCGGGTCTTGATTCGCTTGACGCTGCTG”, in that order: 2.11 z-score and 1.31 z-score.
In the same order, the values of “CCGATTAACATCAACATGGGAAATGATGTTAATCGGGTCTTGATTCGCTTGACGCTGCTG” are 2.18 z-score and 1.56 z-score.
Regarding “CCGATTAACATCACGTTATTCCCTGATGTTAATCGGGTCTTGATTCGCTTGACGCTGCTG”, the binding signal amounted to 3.53 z-score in assay [1] and 1.05 z-score with GST-Hu-p50.
For “CCGATTAACATCAATTTCCCATATGATGTTAATCGGGTCTTGATTCGCTTGACGCTGCTG”, in that order: 3.63 z-score and 3.09 z-score.
With “CCGATTAACATCACAGTACCCCCTGATGTTAATCGGGTCTTGATTCGCTTGACGCTGCTG”, the figures for the binding signal (in assay [1]; with GST-Hu-p50) were 3.98 z-score and 3.45 z-score, respectively.
As for “CCGATTAACATCAGGGAAAAGAATGATGTTAATCGGGTCTTGATTCGCTTGACGCTGCTG”, the binding signal in assay [1] is 4.96 z-score; with GST-Hu-p50 it was 2.53 z-score.
For the sequence “CCGATTAACATCAGAACTTCCCATGATGTTAATCGGGTCTTGATTCGCTTGACGCTGCTG”, the binding signal was determined as 2.2 z-score in assay [1] and 1.47 z-score with GST-Hu-p50.
Regarding “CCGATTAACATCAGAATTGCCCCTGATGTTAATCGGGTCTTGATTCGCTTGACGCTGCTG”, the results for the binding signal (in assay [1]; with GST-Hu-p50) were 2.89 z-score and 4.35 z-score, respectively.
As for “CCGATTAACATCAAGCATCCCCCTGATGTTAATCGGGTCTTGATTCGCTTGACGCTGCTG”, the binding signal in assay [1] turned out to be 5.87 z-score; with GST-Hu-p50, 4.97 z-score.
In the case of “CCGATTAACATCAAAAAAAATCCTGATGTTAATCGGGTCTTGATTCGCTTGACGCTGCTG”, the binding signal worked out at 1.23 z-score in assay [1] and 1.51 z-score in the assay with GST-Hu-p50.
As for “CCGATTAACATCAGGGAATGCCATGATGTTAATCGGGTCTTGATTCGCTTGACGCTGCTG”, the binding signal in assay [1] came to 2.41 z-score; with GST-Hu-p50 it was 1.54 z-score.
As for “CCGATTAACATCAGGGGGGGCACTGATGTTAATCGGGTCTTGATTCGCTTGACGCTGCTG”, the binding signal in assay [1] worked out at 3.3 z-score; in the assay with GST-Hu-p50, 3.87 z-score.
On to “CCGATTAACATCAAGTTTTCCCATGATGTTAATCGGGTCTTGATTCGCTTGACGCTGCTG”, for which the binding signal in assay [1] came to 5.18 z-score; in the assay with GST-Hu-p50 it was 3.3 z-score.
Regarding “CCGATTAACATCAGAAGATTCCCTGATGTTAATCGGGTCTTGATTCGCTTGACGCTGCTG”, the values for the binding signal (in assay [1]; with GST-Hu-p50) were 3.95 z-score and 4.09 z-score, respectively.
Take “CCGATTAACATCAAAAATCCCGATGATGTTAATCGGGTCTTGATTCGCTTGACGCTGCTG”: the binding signal in assay [1] was 2.85 z-score; in the assay with GST-Hu-p50 it was 3.62 z-score.
For the sequence “CCGATTAACATCAGGGAGTTCCATGATGTTAATCGGGTCTTGATTCGCTTGACGCTGCTG”, the binding signal in assay [1] came to 2.53 z-score; in the assay with GST-Hu-p50, 2.54 z-score.
Regarding “CCGATTAACATCAGATTTCTCCCTGATGTTAATCGGGTCTTGATTCGCTTGACGCTGCTG”, the values for the binding signal (in assay [1]; with GST-Hu-p50) were 3.47 z-score and 1.72 z-score, respectively.
On to “CCGATTAACATCACGGCTTTCCCTGATGTTAATCGGGTCTTGATTCGCTTGACGCTGCTG”, for which the binding signal in assay [1] was 3.48 z-score; with GST-Hu-p50, 2.19 z-score.
Regarding “CCGATTAACATCAACAAAGTCCCTGATGTTAATCGGGTCTTGATTCGCTTGACGCTGCTG”, the binding signal is 6.52 z-score in assay [1] and 4.3 z-score with GST-Hu-p50.
“CCGATTAACATCAGGAACCTCCCTGATGTTAATCGGGTCTTGATTCGCTTGACGCTGCTG”: the binding signal in assay [1] stood at 1.05 z-score; with GST-Hu-p50, 1.22 z-score.
As to “CCGATTAACATCACATGGGAAACTGATGTTAATCGGGTCTTGATTCGCTTGACGCTGCTG”, the binding signal in assay [1] is 2.7 z-score; in the assay with GST-Hu-p50 it was 1.26 z-score.
In the same order, the values of “CCGATTAACATCAAATTGCCCCCTGATGTTAATCGGGTCTTGATTCGCTTGACGCTGCTG” are 4.54 z-score and 4.59 z-score.
Consider “CCGATTAACATCACCAATTTCCCTGATGTTAATCGGGTCTTGATTCGCTTGACGCTGCTG”, for which the values for the binding signal (in assay [1]; in the assay with GST-Hu-p50) were 6.05 z-score and 3.76 z-score, respectively.
On to “CCGATTAACATCAGGGAGATACCTGATGTTAATCGGGTCTTGATTCGCTTGACGCTGCTG”, for which the binding signal is 1.75 z-score in assay [1] and 3.08 z-score in the assay with GST-Hu-p50.
Take “CCGATTAACATCAAGGGGTCCCCTGATGTTAATCGGGTCTTGATTCGCTTGACGCTGCTG”: the binding signal in assay [1] came to 2.59 z-score; with GST-Hu-p50, 3.06 z-score.
Consider “CCGATTAACATCAGGACTTTACCTGATGTTAATCGGGTCTTGATTCGCTTGACGCTGCTG”, for which the binding signal is 2.66 z-score in assay [1] and 2.67 z-score with GST-Hu-p50.
As to “CCGATTAACATCAATCACCCCCATGATGTTAATCGGGTCTTGATTCGCTTGACGCTGCTG”, the results for the binding signal (in assay [1]; with GST-Hu-p50) were 2.78 z-score and 3.76 z-score, respectively.

The record behind these values is publication PMC5700166.
